A short description of assay [1]: Nuclear factor erythroid 2-related factor 2/antioxidant responsive element (Nrf2/ARE) small molecule agonists: qHTS cell viability counter screen in human keratinocytes (AID 1919968; active = well fitted curve in the direction sought with a large enough effect in the repeat runs; an effect the other way counts as inactive or inconclusive; note: nearly all actives have a fitted effect of over 55% in size; note: potency is the fitted concentration of half-maximal effect). The gist of the method:
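Parallel cytotoxicity read: KeratinoSens HaCaT cells, compound treatment 23 h, viability by CellTiter-Fluor fluorescence 1 h post-reagent.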
A general note: qHTS replaces the single test concentration by a dilution series.

Assay [2] is described as follows: Nuclear factor erythroid 2-related factor 2/antioxidant responsive element (Nrf2/ARE) small molecule agonists: luciferase reporter gene qHTS assay in human keratinocytes (AID 1919969). Note: nearly all actives have a fitted effect of over 35% in size. Note: potency is the fitted concentration of half-maximal effect. For orientation: In a reporter assay the amount or activity of a reporter protein is the signal.
Assay [3] has as its target Gonadotropin-releasing hormone receptor (Homo sapiens) (UniProt P30968). The assay is described as follows: Human gonadotropin-releasing hormone receptor (GnRHR) small molecule agonists, calcium flux assay in GnRHR-HEK293 cells (AID 1920063). Note: nearly all actives have a fitted effect of over 35% in size. The gist of the method: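 Calcium flux, agonist mode, human GnRHR stably integrated in HEK293; dye 1 h at 37 C before compound; Ex/Em=480/540 kinetic read, 3 min; 15 concentrations, triplicate.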
(In general: Calcium assays in cells follow changes in intracellular calcium, usually with a dye or a luminescent sensor.)

For assay [4], the target named is KiSS-1 receptor (Homo sapiens) (UniProt Q969F8). The assay is described as follows: Human kisspeptin (KISS1R) small molecule agonists, calcium flux assay in KISS1R-HEK293 cells (AID 1920064; active = well fitted curve in the direction sought with a large enough effect in the repeat runs; an effect the other way counts as inactive or inconclusive). The gist of the method: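 Triplicate 15-concentration series were applied to dye-loaded human KISS1R HEK293 cells, and agonist-evoked calcium fluorescence was captured for 3 min.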

Assay [5] in a line: G protein-coupled receptor (GPCR) small molecule agonists, calcium flux assay: HEK293 wild type cell line counter screen (AID 1920065). The gist of the method: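 Non-specific calcium responders were flagged by adding DMSO-dissolved compounds to dye-loaded cells and reading 480/540 nm fluorescence each second for 3 min; ATP served as positive control.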
A short description of assay [6]: p53 small molecule agonists, cell-based qHTS assay with human liver microsomes (AID 1963577).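 Note: p53 response element beta-lactamase reporter cells with liver microsomes plus NADPH.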 In outline: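 Reporter activation was measured by LiveBLAzer fluorescence intensity in p53RE-bla cells, which had been exposed to compounds for 16 h at 37 C alongside 0.5 mg/mL human liver microsomes and 0.5 mg/mL NADPH (final concentrations).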
Assay [7] can be described thus: p53 small molecule agonists, cell-based qHTS assay with human liver microsomes: qHTS cell viability counter screen (AID 1963579). Note: nearly all actives have a fitted effect of over 45% in size. Note: potency is the fitted concentration of half-maximal effect. In outline:
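HLM-supplemented (0.5 mg/mL final) and NADPH-supplemented (0.5 mg/mL final) p53RE-bla cultures, 4,000 cells per well, were dosed with compounds in DMSO for 16 h at 37 C; luminescent ATP detection (CellTiter-Glo, 30 min, room temperature) quantified surviving cells.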

A short description of assay [8]: p53 small molecule agonists, cell-based qHTS assay with rat liver microsomes: qHTS cell viability counter screen (AID 1963580). Note: nearly all actives have a fitted effect of over 45% in size. Note: potency is the fitted concentration of half-maximal effect. In outline: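 After the beta-lactamase ratio was read, CellTiter-Glo was added to the same wells and luminescence measured at 30 min; cells had been treated 16 h at 37 C with compounds, rat liver microsomes and NADPH (0.5 mg/mL final each).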

Assay [9] concerns the target 5-hydroxytryptamine receptor 2A (Homo sapiens) (UniProt P28223). The assay is described as follows: 5-hydroxytryptamine receptor 2A (HTR2A) small molecule agonists, cell-based qHTS assay (AID 1963587). Note: nearly all actives have a fitted effect of over 30% in size. Note: potency is the fitted concentration of half-maximal effect. In outline:
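CHO cells stably expressing human HTR2A, plated 18 h, loaded with calcium dye 1 h at 37 C. Agonist mode: compounds added and intracellular calcium fluorescence recorded kinetically for 2 min at 1 sec intervals.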

Assay [10] addresses Muscarinic acetylcholine receptor M1 (Homo sapiens) (UniProt P11229). The assay is described as follows: Cholinergic receptor muscarinic 1 (CHRM1) small molecule antagonists, cell-based qHTS assay (AID 1963588). Note: nearly all actives have a fitted effect of over 40% in size. In outline: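 Compounds were tested at 15 concentrations in three independent runs. Dye-loaded CHRM1-CHO cells were exposed 5 min at room temperature before stimulation by acetylcholine added at 50nM. Intracellular calcium was read kinetically on FDSS for 3 min.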

For assay [11] the target is unchanged. The assay is described as follows: Cholinergic receptor muscarinic 1 (CHRM1) small molecule agonists, cell-based qHTS assay (AID 1963589). Note: nearly all actives have a fitted effect of over 35% in size. In outline:
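qHTS, 15-point titration, 3 independent runs: compounds pin-transferred onto dye-loaded CHRM1-CHO cells (human M1), calcium fluorescence followed every second to detect agonism.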

A short description of assay [12]: cAMP Responsive Elements (CRE) small molecule agonists, cell-based qHTS assay (AID 1963590). In outline: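 Quantitative HTS for CRE agonists: HEK 293T CRE-bla cells, overnight plating, 3 h compound incubation at 37 C/5% CO2, then 2 h room-temperature LiveBLAzer B/G FRET substrate loading.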
Assay [13] can be described thus: cAMP Responsive Elements (CRE) small molecule antagonists, cell-based qHTS assay (AID 1963591; active = well fitted inhibition curve with a large enough effect in the signal ratio in the repeat runs, not every such curve was filed as active; the % refers to the signal ratio). In outline:
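Fluorescence intensity from cleaved LiveBLAzer B/G substrate (2 h, room temperature) quantified CRE-bla activity in HEK 293T cells exposed 3 h to compound with 0.25 uM final NKH477.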

The target in assay [14] is Beta-2 adrenergic receptor (Homo sapiens) (UniProt P07550). The assay is described as follows: Adrenergic beta2 receptor (ADRB2) small molecule antagonists, cell-based qHTS assay (AID 1963592). Note: series mostly up to about 92 µM; nearly all actives have a fitted effect of over 50% in size. The gist of the method:
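Assay format: CHO-ADRB2 cells, 18-20hr seeding at 37C/5% CO2, then compound plus 1nM isoproterenol agonist mix for 0.5hr RT. Homogeneous time-resolved fluorescence cAMP detection after 1hr, expressed as 665/615 nm ratio.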

Assay [15] has as its target D(2) dopamine receptor (Homo sapiens) (UniProt P14416). The assay is described as follows: Dopamine D2 receptor (DRD2) small molecule agonists, cell-based qHTS assay (AID 1963594). Note: nearly all actives have a fitted effect of over 35% in size. The gist of the method:
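HEK293 cells stably expressing human DRD2, pre-treated with PDE inhibitor Ro20-1724 (0.1 mM final) and compound 10 min at room temperature, then stimulated with NKH477 (200nM […]) for 30 min. cAMP read by HTRF (665/620 nm).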

For assay [16] the target is unchanged. The assay is described as follows: Dopamine D2 receptor (DRD2) small molecule antagonists, cell-based qHTS assay (AID 1963595; active = well fitted inhibition curve with a large enough effect in the signal ratio in the repeat runs, with a control signal flat; the % refers to the signal ratio; note: potency is the fitted concentration of half-maximal effect). The gist of the method:
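Cells were plated and grown for 24 h at 37 °C. Ro20-1724 (0.1 mM final) went in first, then compound for 10 min. NKH477 (200 nM) with quinpirole (12 nM) followed for 30 min at RT, then HTRF detection reagents for 1 h.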

Assay [17] can be described thus: p53 small molecule agonists, cell-based qHTS assay: qHTS cell viability counter screen (AID 1963581). Note: nearly all actives have a fitted effect of over 45% in size. Note: potency is the fitted concentration of half-maximal effect. The gist of the method:
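Multiplexed with the reporter read, a CellTiter-Glo step (30 min, room temperature) gauges ATP-based viability of HCT-116 p53RE-bla cells after 16 h compound incubation at 37 C.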

Assay [18] addresses 5-hydroxytryptamine receptor 2A (Homo sapiens) (UniProt P28223). The assay is described as follows: 5-hydroxytryptamine receptor 2A (HTR2A) small molecule antagonists, cell-based qHTS assay (AID 1963586). Note: nearly all actives have a fitted effect of over 45% in size. The gist of the method:
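CHO cells stably expressing human HTR2A were plated for 18 h at 37 C, then loaded with calcium dye for 1 h. Compounds were preincubated 5 min at room temperature before DOI (4 nM solution) was added. Kinetic fluorescence was read for 3 min.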

Assay [19] can be described thus: p53 small molecule agonists, cell-based qHTS assay (AID 1963582; active = well fitted activation curve with a large enough effect in the signal ratio in the repeat runs, not every such curve was filed as active; the % refers to the signal ratio). In outline:
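Beta-lactamase reporter cells (p53RE-bla) treated with compounds for 16 h at 37 C; FRET substrate, 2 h, room temperature; fluorescence intensity.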

Assay [20] is described as follows: p53 small molecule agonists, cell-based qHTS assay with rat liver microsomes (AID 1963578). The gist of the method:
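Compound in DMSO added to p53RE-bla cells 5 h post-plating; rat microsomes/NADPH 0.5 mg/mL final; 16 h, 37 C; LiveBLAzer 2 h RT.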

Values without a mark were called inactive. Records with an inconclusive call do not appear. Activity calls are given as the source filed them. Unless noted, calls come from the whole dose curve.

Chain of 5-hydroxytryptamine receptor 2A (Homo sapiens) (P28223 whole entry, looked up): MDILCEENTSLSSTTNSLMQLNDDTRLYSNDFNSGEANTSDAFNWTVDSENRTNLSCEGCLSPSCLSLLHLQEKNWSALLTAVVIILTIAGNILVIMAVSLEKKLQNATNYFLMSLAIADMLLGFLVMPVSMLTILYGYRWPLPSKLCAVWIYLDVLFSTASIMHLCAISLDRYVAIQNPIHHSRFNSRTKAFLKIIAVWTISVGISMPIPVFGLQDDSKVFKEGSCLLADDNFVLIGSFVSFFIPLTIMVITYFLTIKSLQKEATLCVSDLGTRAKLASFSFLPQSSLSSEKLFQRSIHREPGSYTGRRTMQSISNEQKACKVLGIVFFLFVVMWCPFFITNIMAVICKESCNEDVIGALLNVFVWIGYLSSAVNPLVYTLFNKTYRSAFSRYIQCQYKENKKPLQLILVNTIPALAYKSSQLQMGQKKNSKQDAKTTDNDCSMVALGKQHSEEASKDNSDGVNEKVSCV
Chain of D(2) dopamine receptor (Homo sapiens) (P14416 whole entry, looked up): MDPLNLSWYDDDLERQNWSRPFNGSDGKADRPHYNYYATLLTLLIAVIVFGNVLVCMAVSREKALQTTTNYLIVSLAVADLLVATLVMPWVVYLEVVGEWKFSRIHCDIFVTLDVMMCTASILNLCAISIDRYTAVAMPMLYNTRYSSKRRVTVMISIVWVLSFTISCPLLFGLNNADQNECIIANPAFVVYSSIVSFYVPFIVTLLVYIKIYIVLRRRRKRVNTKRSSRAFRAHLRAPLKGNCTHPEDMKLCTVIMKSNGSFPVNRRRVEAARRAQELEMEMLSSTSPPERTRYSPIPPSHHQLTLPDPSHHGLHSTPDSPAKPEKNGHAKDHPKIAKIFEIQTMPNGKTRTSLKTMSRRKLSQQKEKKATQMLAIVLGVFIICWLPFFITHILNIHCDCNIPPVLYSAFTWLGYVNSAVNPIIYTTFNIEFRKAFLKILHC
Chain of Gonadotropin-releasing hormone receptor (Homo sapiens) (P30968 whole entry, looked up): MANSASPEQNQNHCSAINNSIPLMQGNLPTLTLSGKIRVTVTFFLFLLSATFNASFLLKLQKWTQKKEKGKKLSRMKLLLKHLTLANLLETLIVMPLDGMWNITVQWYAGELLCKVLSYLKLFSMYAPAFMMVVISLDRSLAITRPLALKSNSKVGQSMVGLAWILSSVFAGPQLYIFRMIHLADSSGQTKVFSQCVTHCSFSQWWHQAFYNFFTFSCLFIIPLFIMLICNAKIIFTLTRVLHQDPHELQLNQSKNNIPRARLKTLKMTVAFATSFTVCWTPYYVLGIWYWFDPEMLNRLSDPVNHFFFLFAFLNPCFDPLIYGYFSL
Chain of Beta-2 adrenergic receptor (Homo sapiens) (P07550 whole entry, looked up): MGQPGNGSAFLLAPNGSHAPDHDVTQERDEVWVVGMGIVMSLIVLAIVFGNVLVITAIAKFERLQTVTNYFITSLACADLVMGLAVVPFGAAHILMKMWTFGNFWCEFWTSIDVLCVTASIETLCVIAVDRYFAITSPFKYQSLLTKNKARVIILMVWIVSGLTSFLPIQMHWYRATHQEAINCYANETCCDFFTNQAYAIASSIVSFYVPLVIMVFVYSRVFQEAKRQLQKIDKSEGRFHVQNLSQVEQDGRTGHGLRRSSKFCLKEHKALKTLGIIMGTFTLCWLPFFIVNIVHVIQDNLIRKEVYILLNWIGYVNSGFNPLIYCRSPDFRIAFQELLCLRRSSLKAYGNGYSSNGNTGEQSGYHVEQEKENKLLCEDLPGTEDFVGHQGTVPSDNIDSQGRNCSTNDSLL
Chain of Muscarinic acetylcholine receptor M1 (Homo sapiens) (P11229 whole entry, looked up): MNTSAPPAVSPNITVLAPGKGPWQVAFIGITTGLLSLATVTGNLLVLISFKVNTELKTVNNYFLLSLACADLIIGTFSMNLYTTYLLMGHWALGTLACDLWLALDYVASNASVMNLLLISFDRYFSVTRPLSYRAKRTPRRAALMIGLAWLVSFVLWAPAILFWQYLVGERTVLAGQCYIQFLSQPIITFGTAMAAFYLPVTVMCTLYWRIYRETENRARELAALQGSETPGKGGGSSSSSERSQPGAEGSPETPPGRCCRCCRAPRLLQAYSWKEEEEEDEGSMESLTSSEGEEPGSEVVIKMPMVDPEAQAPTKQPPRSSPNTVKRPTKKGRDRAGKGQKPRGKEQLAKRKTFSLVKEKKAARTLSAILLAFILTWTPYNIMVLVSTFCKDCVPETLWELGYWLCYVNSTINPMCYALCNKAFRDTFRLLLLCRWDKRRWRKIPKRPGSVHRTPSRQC
Chain of KiSS-1 receptor (Homo sapiens) (Q969F8 whole entry, looked up): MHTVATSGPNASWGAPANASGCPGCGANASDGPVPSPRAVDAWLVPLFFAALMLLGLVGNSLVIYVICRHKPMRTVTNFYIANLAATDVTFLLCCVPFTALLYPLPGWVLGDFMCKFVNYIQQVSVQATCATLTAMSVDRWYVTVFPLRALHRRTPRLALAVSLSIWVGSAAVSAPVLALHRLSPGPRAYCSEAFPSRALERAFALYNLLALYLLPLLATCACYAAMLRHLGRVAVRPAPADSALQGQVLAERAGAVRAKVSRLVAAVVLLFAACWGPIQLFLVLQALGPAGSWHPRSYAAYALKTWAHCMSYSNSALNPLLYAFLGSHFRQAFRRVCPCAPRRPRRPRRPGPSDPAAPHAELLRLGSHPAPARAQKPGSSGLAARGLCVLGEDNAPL

`C=C(C)C1CC=C(C)C(O)C1` (stereo unspecified): the Potency result in assay [1], in assay [2], in assay [3], in [6], in assay [7] and in assay [8] was “inactive” throughout. The Potency entry in assay [9], in assay [10], in assay [11], in assay [12], in assay [13] and in assay [14] was “inactive” in each case. For the same compound, the Potency result in assay [15] and in [16] was “inactive” in each case. Besides, the outcome in [4] and in assay [5] was inactive.
As for `Nc1cc(S(=O)(=O)O)ccc1O`, the Potency result in assay [1], in assay [2], in assay [3], in [6], in assay [7] and in [8] was “inactive” in each case. Further, the Potency entry in [17], in assay [18], in assay [9], in assay [10], in assay [11] and in assay [13] was “inactive” in each case. Further, the Potency entry in [15] and in assay [16] was “inactive” each time. Besides, the result in [4] and in [5] was inactive.
For the compound `CCCCCCCC[N+](CCCCCCCC)(CCCCCCCC)CCCCCCCC`, the Potency is 8.62 µM (active) in [1]; 18.2 µM (active) in assay [7]; 16.2 µM (active) in [8]; 4.57 µM (active) in [17]; 24.3 µM (active) in assay [16]. Further, the Potency entry in assay [2], in assay [3], in assay [6], in [9], in assay [11] and in assay [14] was “inactive” throughout. In addition, the Potency entry in [15] is “inactive”. The result in [4] and in [5] was inactive.
As for `COC(=O)CS`, the Potency entry in [1], in [3], in assay [6], in assay [7], in assay [8] and in assay [17] was “inactive” throughout. In addition, the Potency entry in assay [19], in assay [9], in assay [10], in assay [11], in assay [12] and in assay [14] was “inactive” in each case. Moreover, the Potency result in assay [15] was “inactive”. Besides, the Potency in assay [2] was 52.4 µM (active). Besides, the result in assay [4] and in assay [5] was inactive.
With `O=C(O)CCN(C1(C(=O)NO)CCCC1)S(=O)(=O)c1ccc(Oc2ccc(F)cc2)cc1`, the Potency entry in assay [1], in [2], in [3], in [20], in assay [7] and in assay [8] was “inactive” each time. Further, the Potency result in assay [17], in [19], in assay [18], in [9], in [10] and in [11] was “inactive” throughout. The Potency result in assay [12], in assay [14], in assay [15] and in assay [16] was “inactive” throughout. In addition, the outcome in assay [4] and in [5] was inactive.
In the case of `CCC(C)c1nccnc1OC` (stereo unspecified), the Potency entry in assay [1], in [2], in assay [3], in [6], in assay [7] and in [17] was “inactive” each time. For the same compound, the Potency entry in [19], in [18], in assay [9], in assay [10], in assay [11] and in assay [12] was “inactive” each time. Moreover, the Potency entry in assay [13], in assay [15] and in assay [16] was “inactive” in each case. In addition, the outcome in assay [4] and in [5] was inactive.
As for `CCCCN(CCCC)CCCOC(=O)c1ccc(N)cc1`, the Potency result in [1], in assay [2], in assay [3], in [6], in assay [7] and in [17] was “inactive” throughout. Besides, the Potency result in assay [10], in assay [11], in assay [13], in [15] and in assay [16] was “inactive” in each case. Further, the outcome in assay [4] and in assay [5] was inactive. For the same compound, in assay [9], the Potency is 3.38 µM (active).

For the origin of these results see PubChem BioAssay (Tox21).
